Data on nine molecules can be found in PubChem BioAssay (Tox21).

Assay [1] in a line: qHTS assay to identify small molecule agonists of the estrogen receptor alpha (ER-alpha) signaling pathway in the presence of an antagonist - cell viability counter screen (AID 1259386).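 Note: series mostly up to about 92 µM; cells exposed to compounds for 22 h at 37 °C before the viability read; nearly all actives have a fitted effect of over 30% in size.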 The gist of the method:
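In this counter screen, compound effects on VM7Luc4E2 viability were tested in the presence of the antagonist ICI-182,780 at 10.0nM final. Compounds were dosed at 15 concentrations, exposure lasted 22hr, and the CellTiter-Fluor signal was read.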

Assay [2] has as its target Progesterone receptor (Homo sapiens) (UniProt P06401). The assay is described as follows: qHTS assay to identify small molecule agonists of the progesterone receptor (PR) signaling pathway (AID 1346784; calls by dose curve; note: nearly all actives have a fitted effect of over 30% in size). Summed up:
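Reporter assay, GripTite PR-UAS-bla HEK 293T cells: 16 hr exposure to DMSO-dissolved compounds at 37C, 5% CO2, in steroid-depleted (2% charcoal-stripped FBS) medium; beta-lactamase measured by FRET fluorescence.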

Assay [3] can be described thus: qHTS assay to identify small molecule antagonists of the progesterone receptor (PR) signaling pathway - cell viability counter screen (AID 1346798). Note: nearly all actives have a fitted effect of over 50% in size. Note: potency is the fitted concentration of half-maximal effect. The gist of the method: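 In the same plates used for the beta-lactamase readout, cell viability of compound- and R5020-treated PR-UAS-bla HEK293T cells (16 hr, 37C) was assessed by CellTiter-Glo luminescence.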
A short description of assay [4]: qHTS assay to identify small molecule agonists of the progesterone receptor (PR) signaling pathway - cell viability counter screen (AID 1346799; calls by dose curve; note: nearly all actives have a fitted effect of over 45% in size). The gist of the method: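 Multiplexed viability read: CellTiter-Glo luminescence, 30 min RT, following LiveBLAzer FRET measurement on PR-UAS-bla HEK293T cells exposed to compounds 16 hr.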
Assay [5] is described as follows: qHTS assay to identify small molecule antagonists of the TGF-beta/Smad signaling pathway - cell viability counter screen (AID 1346824). Note: nearly all actives have a fitted effect of over 50% in size. Summed up:
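SBE-bla HEK 293T cells, incubated overnight, then compound plus 0.25 ng/mL TGF-beta1 (stock added) for 5 hr at 37 C. Viability was read in the same wells by CellTiter-Glo luminescence after 30 min at room temperature.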

A short description of assay [6]: qHTS assay to identify small molecule agonists of the TGF-beta/Smad signaling pathway - cell viability counter screen (AID 1346829). Note: top concentration of the series differs between compounds; nearly all actives have a fitted effect of over 45% in size. The gist of the method: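 In parallel with the Smad reporter read, viability of HEK 293T cells stably carrying SBE-bla is quantified by ATP luminescence following 5 hr compound treatment.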
Assay [7] in a line: qHTS assay to identify small molecule agonists of the TGF-beta/Smad signaling pathway (AID 1346859; active = well fitted activation curve with a large enough effect in the signal ratio in the repeat runs, not every such curve was filed as active; the % refers to the signal ratio; note: series mostly up to about 77 µM). The gist of the method:
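Screening used HEK 293T SBE-bla cells at 4,000/well. Test agents: 5 hr, 37 C. Detection: FRET substrate, 2 hr RT, then excitation 405 nm with emissions at 460 and 530 nm.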

For assay [8], the target named is Thyrotropin-releasing hormone receptor (Homo sapiens) (UniProt P34981). The assay is described as follows: qHTS assay to identify small molecule antagonists of the thyrotropin-releasing hormone receptor (TRHR) signaling pathway (AID 1346877; active = well fitted inhibition curve with a large enough effect in the repeat runs, not every such curve was filed as active; note: series mostly up to about 51 µM). The gist of the method: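 Kinetic fluorescence (3 min, 1 s resolution) following stimulation with TRH at 1 nM final; HEK293 cells bearing human TRHR; 5 min compound preincubation at RT; concentration-response over 15 points, triplicates.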

Assay [9] shares this target. The assay is described as follows: qHTS assay to identify small molecule agonists of the thyrotropin-releasing hormone receptor (TRHR) signaling pathway (AID 1346891; calls by dose curve; note: series mostly up to about 58 µM). Summed up:
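Readout was intracellular calcium fluorescence in TRHR-Hek293 cells. Cells were incubated 18 h, dye-loaded 2 h at 37 °C, and treated with compound in agonist mode.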

Assay [10] in a line: Human pregnane X receptor (PXR) small molecule agonists, qHTS cell viability counter screen (AID 1346977). Note: nearly all actives have a fitted effect of over 50% in size. Summed up: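 In each well, the PXR reporter HepG2 line was checked for viability: CellTiter-Fluor reagent added 23hr post-dosing, fluorescence read after 1hr incubation at 37C.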
The nature of assay [11]: Caspase-3/7 induction in HepG2 cells by small molecules, qHTS assay (AID 1346978). Note: nearly all actives have a fitted effect of over 15% in size. The gist of the method:
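Wild-type HepG2 cells, 2,000/well, settled 5 hr at 37 C and 5% CO2, then compound-treated for 17 hr; caspase-3/7 activity read by luminescent Caspase-Glo 3/7 after 30 min at room temperature.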

The nature of assay [12]: Caspase-3/7 induction in CHO-K1 cells by small molecules, qHTS cell viability counter screen (AID 1346979). Note: nearly all actives have a fitted effect of over 35% in size. The gist of the method: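 Following a 5hr settling period, CHO-K1 cells at 1,500 per well received DMSO-dissolved compounds. Cell viability was quantified 16hr later by CellTiter-Fluor fluorescence, measured after 1hr with reagent at 37C.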
Assay [13] in a line: Caspase-3/7 induction in CHO-K1 cells by small molecules, qHTS assay (AID 1346980). Note: nearly all actives have a fitted effect of over 15% in size. Summed up: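 Wild-type CHO-K1 cells exposed to compounds for 17hr at 37 C, 5% CO2. Caspase-3/7 activity then measured by Caspase-Glo 3/7 luminescence after 30min at room temperature.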
Assay [14] in a line: Caspase-3/7 induction in HepG2 cells by small molecules, qHTS cell viability counter screen (AID 1346981). Note: series mostly up to about 92 µM; nearly all actives have a fitted effect of over 30% in size. Summed up:
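In this quantitative HTS counter screen, compounds delivered in DMSO were left on unmodified HepG2 cells for 16 hr at 37 C. Viability was then determined fluorometrically with CellTiter-Fluor, in parallel with caspase-3/7 induction in the same wells.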

The target of assay [15] is Nuclear receptor subfamily 1 group I member 2 (Homo sapiens) (UniProt O75469). The assay is described as follows: Human pregnane X receptor (PXR) small molecule agonists, qHTS assay (AID 1346982). Note: nearly all actives have a fitted effect of over 35% in size. Note: potency is the fitted concentration of half-maximal effect. Summed up:
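Reporter HepG2 cells expressing PXR-Luc are cultured in charcoal-stripped FBS (5%), treated with compounds for 24 hr at 37 C, and assayed by ONE-Glo luminescence after 30 min at room temperature.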

The target of assay [16] is Acetylcholinesterase (Homo sapiens) (UniProt P22303). The assay is described as follows: Acetylcholinesterase (AChE) small molecule antagonists: colormetric cell-based qHTS assay (AID 1347395; calls by dose curve; note: nearly all actives have a fitted effect of over 30% in size). The gist of the method: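 After overnight attachment at 37 C, SH-SY5Y cells get 30 min compound exposure; detection cocktail (acetylthiocholine, DTNB) then incubates 90 min at 37 C, and absorbance reflects AChE-generated thiocholine.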

A number with no mark means an inactive call. Results filed as inconclusive are left out. Active and inactive are the calls of the source. Unless noted, calls come from the whole dose curve; as a rule, active = well fitted curve in the direction sought with a large enough effect in the repeat runs; inconclusive = weak or mixed curves; inactive = no such curve, though single readings can be large; an effect the other way counts as inactive or inconclusive.

Chain of Acetylcholinesterase (Homo sapiens) (P22303 whole entry, looked up): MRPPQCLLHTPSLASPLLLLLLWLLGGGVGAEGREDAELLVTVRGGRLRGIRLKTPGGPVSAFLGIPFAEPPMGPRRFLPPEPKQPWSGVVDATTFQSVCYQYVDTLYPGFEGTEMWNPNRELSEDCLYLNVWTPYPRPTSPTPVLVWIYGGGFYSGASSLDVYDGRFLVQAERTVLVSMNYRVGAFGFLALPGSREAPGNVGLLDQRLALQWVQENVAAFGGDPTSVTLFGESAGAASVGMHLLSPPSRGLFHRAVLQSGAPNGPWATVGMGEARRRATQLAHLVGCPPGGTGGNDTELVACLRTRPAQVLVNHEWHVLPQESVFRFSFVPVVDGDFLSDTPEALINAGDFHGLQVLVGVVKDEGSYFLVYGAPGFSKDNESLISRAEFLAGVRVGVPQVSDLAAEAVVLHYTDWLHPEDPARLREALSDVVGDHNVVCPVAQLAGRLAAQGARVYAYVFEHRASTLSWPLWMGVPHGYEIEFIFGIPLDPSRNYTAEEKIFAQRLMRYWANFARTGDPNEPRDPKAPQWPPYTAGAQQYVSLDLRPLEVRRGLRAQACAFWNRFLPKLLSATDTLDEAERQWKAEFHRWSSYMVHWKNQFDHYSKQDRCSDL
Chain of Thyrotropin-releasing hormone receptor (Homo sapiens) (P34981 whole entry, looked up): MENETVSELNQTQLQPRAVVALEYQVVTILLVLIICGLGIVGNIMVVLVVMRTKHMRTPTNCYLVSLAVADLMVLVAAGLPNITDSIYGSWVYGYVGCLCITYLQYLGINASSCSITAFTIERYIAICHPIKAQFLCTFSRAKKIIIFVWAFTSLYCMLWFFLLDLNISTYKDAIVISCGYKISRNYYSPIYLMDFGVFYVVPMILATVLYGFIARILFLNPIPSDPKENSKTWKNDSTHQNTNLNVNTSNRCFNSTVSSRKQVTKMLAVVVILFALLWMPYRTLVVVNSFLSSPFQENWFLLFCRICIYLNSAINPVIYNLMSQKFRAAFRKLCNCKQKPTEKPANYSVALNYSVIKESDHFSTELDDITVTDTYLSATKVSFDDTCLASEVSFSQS
Chain of Progesterone receptor (Homo sapiens) (P06401 whole entry, looked up): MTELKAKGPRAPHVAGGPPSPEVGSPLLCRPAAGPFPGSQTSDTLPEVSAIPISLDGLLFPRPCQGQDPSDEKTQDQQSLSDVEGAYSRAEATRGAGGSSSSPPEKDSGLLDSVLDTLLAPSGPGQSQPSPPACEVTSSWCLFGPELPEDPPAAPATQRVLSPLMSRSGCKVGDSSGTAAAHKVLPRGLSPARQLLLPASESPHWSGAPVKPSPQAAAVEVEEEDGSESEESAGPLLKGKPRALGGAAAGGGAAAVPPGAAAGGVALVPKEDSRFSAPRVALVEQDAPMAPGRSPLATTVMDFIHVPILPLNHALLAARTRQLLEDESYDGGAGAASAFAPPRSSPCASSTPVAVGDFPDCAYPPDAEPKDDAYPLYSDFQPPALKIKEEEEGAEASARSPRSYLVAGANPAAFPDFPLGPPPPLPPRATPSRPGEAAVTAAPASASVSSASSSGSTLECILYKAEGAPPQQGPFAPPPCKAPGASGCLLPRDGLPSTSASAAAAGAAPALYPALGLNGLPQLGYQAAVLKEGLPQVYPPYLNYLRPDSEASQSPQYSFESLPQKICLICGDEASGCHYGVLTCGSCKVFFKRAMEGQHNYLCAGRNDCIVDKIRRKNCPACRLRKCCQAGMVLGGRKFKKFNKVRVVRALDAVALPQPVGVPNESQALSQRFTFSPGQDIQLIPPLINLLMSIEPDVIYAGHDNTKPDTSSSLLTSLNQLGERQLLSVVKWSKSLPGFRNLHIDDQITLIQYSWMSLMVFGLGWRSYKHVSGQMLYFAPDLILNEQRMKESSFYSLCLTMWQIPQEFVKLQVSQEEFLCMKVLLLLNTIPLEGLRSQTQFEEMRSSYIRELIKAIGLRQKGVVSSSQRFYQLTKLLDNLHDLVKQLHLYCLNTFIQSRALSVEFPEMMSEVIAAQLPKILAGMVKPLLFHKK
Chain of Nuclear receptor subfamily 1 group I member 2 (Homo sapiens) (O75469 whole entry, looked up): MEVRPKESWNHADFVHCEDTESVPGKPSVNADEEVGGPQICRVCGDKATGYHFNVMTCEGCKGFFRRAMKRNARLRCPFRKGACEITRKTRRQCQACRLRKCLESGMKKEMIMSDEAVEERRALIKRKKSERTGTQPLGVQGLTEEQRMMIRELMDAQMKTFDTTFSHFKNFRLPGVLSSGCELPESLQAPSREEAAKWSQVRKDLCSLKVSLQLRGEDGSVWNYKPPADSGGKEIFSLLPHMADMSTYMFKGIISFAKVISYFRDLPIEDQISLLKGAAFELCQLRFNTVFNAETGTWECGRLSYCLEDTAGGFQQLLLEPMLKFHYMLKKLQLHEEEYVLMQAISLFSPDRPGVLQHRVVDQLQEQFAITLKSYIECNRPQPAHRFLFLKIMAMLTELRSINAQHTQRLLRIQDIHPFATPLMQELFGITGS

For `CCCOC(=O)Cc1ccc(OCC(=O)N(CC)CC)c(OC)c1`, the Potency result in [1], in assay [2], in [3], in assay [4], in assay [6] and in [8] was “inactive” throughout. In addition, the Potency entry in assay [10], in [12], in [14] and in [16] was “inactive” in each case. In addition, the call in [5], in assay [7], in [9], in assay [11] and in [13] was inactive. In addition, in assay [15], the Potency is 15 µM (active).
Turning to `CCCCS(=O)(=O)Cl`, the Potency result in assay [1], in assay [2], in assay [3], in assay [6], in [8] and in assay [10] was “inactive” throughout. The Potency result in assay [12], in assay [14], in [15] and in assay [16] was “inactive” each time. Further, the call in assay [5], in assay [7], in [9], in [11] and in assay [13] was inactive.
For the molecule `CCC(=O)OC1(c2ccccc2)CCN(C)CC1`, the Potency result in [1], in [2], in [3], in assay [4], in assay [8] and in [10] was “inactive” throughout. Further, the Potency result in assay [15] is “inactive”. Further, the molecule was called inactive in assay [5], in assay [7], in [9], in assay [11] and in assay [13].
As for `COc1ccccc1OC`, the Potency entry in assay [1], in assay [2], in assay [3], in assay [6], in assay [8] and in [12] was “inactive” throughout. Moreover, the Potency result in assay [14] and in assay [16] was “inactive” each time. The outcome in assay [5], in assay [7], in assay [9], in assay [11] and in assay [13] was inactive.
Turning to `C=CCC1(C(C)CC)C(=O)NC(=O)NC1=O` (centres undefined), the Potency entry in assay [1], in [2], in assay [3], in assay [4], in assay [6] and in assay [10] was “inactive” in each case. Further, the Potency result in assay [12], in assay [14], in [15] and in [16] was “inactive” in each case. Moreover, the call in [5], in [7], in assay [11] and in [13] was inactive.
As for `CC1N=C(N)OC1c1ccccc1` (centres undefined), the Potency entry in assay [1], in assay [2], in assay [6], in [8], in assay [12] and in assay [14] was “inactive” throughout. Also, the Potency result in assay [15] and in assay [16] was “inactive” in each case. Moreover, in assay [3], the Potency is 37.7 µM (active). For the same molecule, the result in assay [5], in [7], in assay [9], in assay [11] and in assay [13] was inactive.
With `O=C(Cl)C(Cl)(Cl)Cl`, the Potency result in assay [1], in [2], in [3], in [6], in assay [8] and in assay [10] was “inactive” in each case. The Potency result in assay [12], in [14] and in assay [16] was “inactive” throughout. Besides, the molecule was classed as inactive in [5], in assay [7], in assay [9], in assay [11] and in assay [13]. In addition, in [15], the Potency was 43.5 µM (active).
For the molecule `CCCCCCCCSC(=O)Oc1cc(Cl)nnc1-c1ccccc1`, the Potency entry in assay [1], in assay [2], in [3], in assay [4], in assay [6] and in [8] was “inactive” throughout. The Potency result in assay [10] and in [16] was “inactive” each time. Besides, the molecule was called inactive in [5], in assay [7], in assay [9] and in assay [11].
On to `OCC(Cl)CCl` (centres undefined), for which the Potency result in assay [1], in [2], in [3], in [4], in assay [6] and in [8] was “inactive” in each case. The Potency entry in assay [14], in assay [15] and in [16] was “inactive” in each case. Further, the result in assay [5], in assay [7], in [9] and in assay [11] was inactive.
